Measured values from PubChem BioAssay (NCATS).
Results filed as inconclusive are left out. Active and inactive are the calls of the source. The call rests on the fitted dose curve.

assay: Confirmatory qHTS to identify inhibitors of SARS-CoV-2 cell entry (AID 1645844); settings: SARS-CoV-2 pseudotyped particle cell entry, luciferase; series mostly up to 57.2 µM; further: nearly all actives have a fitted effect of over 45% in size
Description: Assay Provider: Wei Zheng, Ph.D.
National Center for Advancing Translational Sciences, National Institute of Health, Rockville, MD.
SARS-CoV-2 spike protein, within the viral envelope, mediates viral attachment and infection of host cells. The SARS-CoV-2 spike protein specifically binds to the host receptor ACE2 (Angiotensin-converting enzyme 2). This interaction promotes endocytosis of the viral particle, additional events lead to viral-host cell membrane fusion and release of the viral contents, allowing viral replication.
While SARS-CoV-2 requires BSL-3 facilities for live virus work, pseudotyped partices (PP) that incorporate SARS-CoV-2 spike proteins without replication elements could facilitate studies on viral entry mechanisms in a BSL-2 setting. This PP cell entry assay could also enable screening of small molecule compound libraries in BSL-2 setting to identify inhibitors of SARS-CoV-2 cell entry.
SEQUENCE No. (e.g., 1, 2, 3, etc.); […] (e.g., Cells, Incubation, Reagent, etc.); VALUE and DESCRIPTION.
1. Cells. Seed 1500 HEK293-ACE2 cells (Expi293F with stable expression of human ACE2) in 2 uL/well media (DMEM, 10% FBS, 1x L-glutamine, 1x Pen/Strep, 1 ug/ml puromycin) in white 1536-well assay plates (Greiner #782073).
2. Incubation. Incubate at 37C with 5% CO2 overnight (~16 h).
3. Compounds. Dispense 23 nL/well compounds in DMSO via pin transfer.
4. Incubation. Incubate for 1 hr at 37C 5% CO2.
5. Reagent. Dispense 2 uL/well of SARS-CoV-2-S pseudotyped particles (PP). [a] PPs are produced with murine leukemia virus pseudotyping). [b] SARS-CoV-2-S is Wuhan-Hu-1 sequence (BEI #NR-52420) with C-terminal 19 amino acid truncation.
6. Centrifugation. […]
7. Incubation. Incubate at for 48 hr at 37C 5% CO2
8. Centrifugation. Remove supernatant with gentle centrifugation using a Blue Washer (BlueCat Bio).
9. Reagent. Dispense 4 uL/well of Bright-Glo Luciferase detection reagent (Promega #E2620).
10. Incubation. Incubate for 5 min at room temperature.
11. Detection. Read luminescence signal (Viewlux plate reader, PerkinElmer). Data was normalized with wells containing SARS-CoV-2-S PP as 100%, and wells containing bald PP (no fusion protein) as 0%.
Potency means the concentration at half of the fitted maximal effect.

SMILES	Potency
CCCOc1ccc2nc(NC(=O)OC)[nH]c2c1	0.764 µM (active)
C=CC[C@]1(O)CC[C@H]2[C@@H]3CCC4=CC(=O)CCC4=C3C=C[C@@]21C	15.2 µM (active)
CN(C)CCOC(c1ccccc1)c1ccc(Br)cc1 (stereo not given)	2.41 µM (active)
CC#C[C@]1(O)CC[C@H]2[C@@H]3C[C@H](C)C4=CC(=O)CC[C@]4(C)[C@H]3CC[C@@]21C	27.1 µM (active)
CC(=O)c1ccc2c(c1)N(CCCN1CCC(CCO)CC1)c1ccccc1S2	22.4 µM (active)
CCN(CC)CCOc1ccc(/C(=C(\Cl)c2ccccc2)c2ccccc2)cc1	21.5 µM (active)
O[C@@H](COc1cccc2ncccc12)CN1CCN(C2c3ccccc3[C@@H]3[C@H](c4ccccc42)C3(F)F)CC1 (stereo not given in full)	19.2 µM (active)
CCC(=O)C(CCN(C)C)(c1ccccc1)c1ccccc1	12.1 µM (active)
COCCOC(=O)C1=C(C)NC(C)=C(C(=O)OC/C=C/c2ccccc2)C1c1cccc([N+](=O)[O-])c1 (stereo not given)	24.1 µM (active)
Oc1ccc(Cl)cc1Cc1cc(Cl)ccc1O	0.0152 µM (active)
CC1=CC(=O)c2ccccc2C1=O	19.2 µM (active)
CCCSS/C(CCO)=C(\C)N(C=O)Cc1cnc(C)nc1N	inactive
CCCCCCOC(=O)NC(=N)c1ccc(NCc2nc3cc(C(=O)N(CCC(=O)OCC)c4ccccn4)ccc3n2C)cc1	10.8 µM (active)
CN(C(=O)c1c(O)c2ccccc2n(C)c1=O)c1ccccc1	inactive
CN1CCCCC1CCN1c2ccccc2Sc2ccc(S(C)=O)cc21 (stereo not given)	1.08 µM (active)
COC(=O)C1=C(C)NC(C)=C(C(=O)OC(C)(C)CN(C)CCC(c2ccccc2)c2ccccc2)C1c1cccc([N+](=O)[O-])c1 (stereo not given)	6.07 µM (active)
c1ccc2c(c1)Sc1ccccc1N2CC1CN2CCC1CC2 (stereo not given)	4.82 µM (active)
CCCCCOc1ccccc1/C(=C\SC)n1ccnc1	24.1 µM (active)
CN1CCC(=C2c3ccccc3CCc3sccc32)CC1	21.5 µM (active)
O=C1NC2CCCCN2C12CCN(CCCN1c3ccccc3CCc3ccc(Cl)cc31)CC2 (stereo not given)	15.2 µM (active)
CCCCC(CC)COC(=O)C(C#N)=C(c1ccccc1)c1ccccc1 (stereo not given)	27.1 µM (active)
CN(C)CCCN1c2ccccc2Sc2ccccc21	27.1 µM (active)
Clc1ccccc1C(c1ccccc1)(c1ccccc1)n1ccnc1	24.1 µM (active)
COC(=O)[C@H]1[C@H]2C[C@@H]3c4[nH]c5cc(OC)ccc5c4CCN3C[C@H]2C[C@@H](OC(=O)/C=C/c2ccc(O)c(OC)c2)[C@@H]1OC	30.4 µM (active)
O=C(Nc1ccccc1)OCC(CN1CCCCC1)OC(=O)Nc1ccccc1 (stereo not given)	inactive
O=C(CCCN1CCN(c2ccc(F)cc2)CC1)NC1c2ccccc2CSc2ccccc21 (stereo not given)	1.92 µM (active)
CCCCCC(=O)O[C@]1(C(C)=O)CC[C@H]2[C@@H]3CCC4=CC(=O)CC[C@]4(C)[C@H]3CC[C@@]21C	24.1 µM (active)
O=c1[nH]c(=O)n([C@H]2C[C@H](O)[C@@H](CO)O2)cc1C(F)(F)F	0.0857 µM (active)
Oc1c(Cl)cc(Cl)cc1Sc1cc(Cl)cc(Cl)c1O	2.71 µM (active)
CCOC(=O)C1=C(C)NC(C)=C(C(=O)OCC)C1c1ccccc1/C=C/C(=O)OC(C)(C)C	0.961 µM (active)
